{"source": "PubChem BioAssay (NCI)", "key": {"[1]": {"assay": "NCI Yeast Anticancer Drug Screen. Data for the wt1 strain (AID 149);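 note: 0% = growth of vehicle-treated wt1 cultures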", "details": "S. cerevisiae wt1 strain (SPY 50644) growth inhibition, hits give high values", "how_it_was_run": "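wt1 yeast, compound-treated; % growth inhibition vs vehicle control.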"}, "[2]": {"assay": "NCI Yeast Anticancer Drug Screen. Data for the rad50EPP+ strain (AID 151);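 note: 0% = growth of vehicle-treated control cultures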", "details": "S. cerevisiae rad50 mutant strain, hits give high values", "how_it_was_run": "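Yeast strain carrying rad50 alteration (rad50EPP+) exposed to compounds; growth inhibition measured relative to vehicle-treated controls.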"}, "[3]": {"assay": "NCI Yeast Anticancer Drug Screen. Data for the rad50 strain (AID 155);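 note: 0% = growth of vehicle-only cultures of the same strain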", "details": "S. cerevisiae rad50 strain growth inhibition, hits give high values", "how_it_was_run": "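Genetically altered yeast (DNA repair pathway); compound treatment; growth inhibition vs vehicle ctrl.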"}, "[4]": {"assay": "NCI Yeast Anticancer Drug Screen. Data for the mec2-1 strain (AID 157)", "details": "S. cerevisiae mec2-1 strain, hits give high values", "how_it_was_run": "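mec2-1 yeast strain, carrying an alteration in DNA damage repair or cell cycle control, was exposed to compounds; growth inhibition was measured relative to vehicle-treated controls.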"}, "[5]": {"assay": "NCI Yeast Anticancer Drug Screen. Data for the rad14 strain (AID 159);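 note: 0% = growth of vehicle-treated control cultures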", "details": "S. cerevisiae rad14 strain growth inhibition, hits give high values", "how_it_was_run": "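Test compounds were applied to a repair-deficient yeast strain. Its growth was then compared with that of cultures given vehicle alone, and inhibition was expressed relative to those controls.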"}, "[6]": {"assay": "NCI Yeast Anticancer Drug Screen. Data for the sgs1 mgt1 strain (AID 161);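 note: 0% = growth of cultures given vehicle only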", "details": "S. cerevisiae sgs1 mgt1 strain, hits give high values", "how_it_was_run": "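Percent growth inhibition was derived by comparing compound-exposed mutant yeast with vehicle-exposed cultures. The strain carries alterations in DNA damage repair.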"}, "[7]": {"assay": "NCI Yeast Anticancer Drug Screen. Data for the CLN2oe strain (AID 163);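 note: 0% = growth of vehicle-only control cultures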", "details": "S. cerevisiae CLN2oe strain, hits give high values", "how_it_was_run": "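Yeast cells carrying a defined cell-cycle control alteration were exposed to test compounds. Growth inhibition was scored against vehicle-treated control cultures.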"}, "[8]": {"assay": "NCI Yeast Anticancer Drug Screen. Data for the cln2 rad14 strain (AID 165);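 note: 0% = growth equal to vehicle treated cultures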", "details": "S. cerevisiae cln2 rad14 strain, hits give high values", "how_it_was_run": "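Yeast carrying cln2 and rad14 alterations (cell cycle control and DNA damage repair) were exposed to compounds. Growth inhibition was measured against vehicle-treated controls.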"}, "[9]": {"assay": "NCI Yeast Anticancer Drug Screen. Data for the bub3 strain (AID 167)", "details": "S. cerevisiae bub3 mutant strain, hits give high values", "how_it_was_run": "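Yeast carrying a defined mutation is treated with each compound, and growth is compared with that of vehicle-exposed cells to give inhibition.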"}, "[10]": {"assay": "NCI Yeast Anticancer Drug Screen. Data for the wt2 strain (AID 169);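 note: 0% = growth of vehicle-treated yeast cultures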", "details": "S. cerevisiae wt2 strain growth inhibition, hits give high values", "how_it_was_run": "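Yeast cells were exposed to test compounds, and growth inhibition was measured relative to vehicle-treated controls.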"}, "[11]": {"assay": "NCI Yeast Anticancer Drug Screen. Data for the sgs1 strain (AID 173);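 note: 0% = growth of vehicle-only control cultures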", "details": "S. cerevisiae sgs1 mutant, hits give high values", "how_it_was_run": "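Yeast mutant strains carrying defined defects in DNA damage repair or cell cycle control were exposed to test compounds. Growth inhibition was scored against vehicle-treated controls.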"}, "[12]": {"assay": "NCI Yeast Anticancer Drug Screen. Data for the mlh1 rad18 strain (AID 175)", "details": "S. cerevisiae mlh1 rad18 strain growth inhibition, hits give high values", "how_it_was_run": "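Growth inhibition of the yeast strain was measured after compound exposure and expressed relative to vehicle-treated controls. The strain carries defined defects in DNA damage repair.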"}, "[13]": {"assay": "NCI Yeast Anticancer Drug Screen. Data for the rad18 strain (AID 177)", "details": "S. cerevisiae rad18 mutant growth inhibition, hits give high values", "how_it_was_run": "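Yeast carrying a defined DNA damage repair alteration were exposed to compounds. Growth inhibition was expressed relative to vehicle-treated controls.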"}, "[14]": {"details": "at 5.0 µM (retest, dose inferred, filed as 0.5)"}, "[15]": {"details": "at 50.0 µM (retest, dose inferred, filed as 5.0)"}}, "note": "About 79,000 compounds went through this panel and 15% of them were active in at least one assay; those are over-represented in the sample as a whole. A number with no mark means an inactive call. Activity calls are given as the source filed them. Cut-off read from the data, not from the text of the source: active = growth inhibition above about 70%; inactive = the rest.", "data": [{"compound": "O=c1oc(C(C(F)(F)F)C(F)(F)F)nc2ccccc12", "values": [{"measurement": "growth inhibition", "setting": "[1]; at 1.2 µM", "value": 4, "unit": "%"}, {"measurement": "growth inhibition", "setting": "[1]; at 3.7 µM", "value": 24, "unit": "%"}, {"measurement": "growth inhibition", "setting": "[1]; at 11.0 µM", "value": 20, "unit": "%"}, {"measurement": "growth inhibition", "setting": "[1]; at 33.0 µM", "value": 23, "unit": "%"}, {"measurement": "growth inhibition", "setting": "[1]; at 100.0 µM", "value": 27, "unit": "%"}, {"measurement": "growth inhibition", "setting": "[2]; at 1.2 µM", "value": 22, "unit": "%"}, {"measurement": "growth inhibition", "setting": "[2]; at 3.7 µM", "value": 30, "unit": "%"}, {"measurement": "growth inhibition", "setting": "[2]; at 11.0 µM", "value": 35, "unit": "%"}, {"measurement": "growth inhibition", "setting": "[2]; at 33.0 µM", "value": 43, "unit": "%"}, {"measurement": "growth inhibition", "setting": "[2]; at 100.0 µM", "value": 51, "unit": "%"}, {"measurement": "growth inhibition", "setting": "[3]; at 1.2 µM", "value": 33, "unit": "%"}, {"measurement": "growth inhibition", "setting": "[3]; at 3.7 µM", "value": 27, "unit": "%"}, {"measurement": "growth inhibition", "setting": "[3]; [14]", "value": 10, "unit": "%"}, {"measurement": "growth inhibition", "setting": "[3]; at 11.0 µM", "value": 25, "unit": "%"}, {"measurement": "growth inhibition", "setting": "[3]; at 33.0 µM", "value": 29, "unit": "%"}, {"measurement": "growth inhibition", "setting": "[3]; [15]", "value": "72% (active)"}, {"measurement": "growth inhibition", "setting": "[3]; at 50.0 µM", "value": 36.1, "unit": "%"}, {"measurement": "growth inhibition", "setting": "[3]; at 100.0 µM", "value": 29, "unit": "%"}, {"measurement": "growth inhibition", "setting": "[4]; at 1.2 µM", "value": 13, "unit": "%"}, {"measurement": "growth inhibition", "setting": "[4]; at 3.7 µM", "value": 27, "unit": "%"}, {"measurement": "growth inhibition", "setting": "[4]; [14]", "value": 7, "unit": "%"}, {"measurement": "growth inhibition", "setting": "[4]; at 11.0 µM", "value": 23, "unit": "%"}, {"measurement": "growth inhibition", "setting": "[4]; at 33.0 µM", "value": 29, "unit": "%"}, {"measurement": "growth inhibition", "setting": "[4]; [15]", "value": "83% (active)"}, {"measurement": "growth inhibition", "setting": "[4]; at 50.0 µM", "value": "70.2% (active)"}, {"measurement": "growth inhibition", "setting": "[4]; at 100.0 µM", "value": 34, "unit": "%"}, {"measurement": "growth inhibition", "setting": "[5]; at 1.2 µM", "value": 16, "unit": "%"}, {"measurement": "growth inhibition", "setting": "[5]; at 3.7 µM", "value": 21, "unit": "%"}, {"measurement": "growth inhibition", "setting": "[5]; at 11.0 µM", "value": 26, "unit": "%"}, {"measurement": "growth inhibition", "setting": "[5]; at 33.0 µM", "value": 29, "unit": "%"}, {"measurement": "growth inhibition", "setting": "[5]; at 100.0 µM", "value": 42, "unit": "%"}, {"measurement": "growth inhibition", "setting": "[6]; [14]", "value": -5, "unit": "%"}, {"measurement": "growth inhibition", "setting": "[6]; [15]", "value": 12, "unit": "%"}, {"measurement": "growth inhibition", "setting": "[6]; at 50.0 µM", "value": 12.7, "unit": "%"}, {"measurement": "growth inhibition", "setting": "[7]; at 1.2 µM", "value": 18, "unit": "%"}, {"measurement": "growth inhibition", "setting": "[7]; at 3.7 µM", "value": 12, "unit": "%"}, {"measurement": "growth inhibition", "setting": "[7]; at 11.0 µM", "value": 26, "unit": "%"}, {"measurement": "growth inhibition", "setting": "[7]; at 33.0 µM", "value": 1, "unit": "%"}, {"measurement": "growth inhibition", "setting": "[7]; at 100.0 µM", "value": 15, "unit": "%"}, {"measurement": "growth inhibition", "setting": "[8]; [14]", "value": 23, "unit": "%"}, {"measurement": "growth inhibition", "setting": "[8]; [15]", "value": 33, "unit": "%"}, {"measurement": "growth inhibition", "setting": "[8]; at 50.0 µM", "value": 12.3, "unit": "%"}, {"measurement": "growth inhibition", "setting": "[9]; at 1.2 µM", "value": 3, "unit": "%"}, {"measurement": "growth inhibition", "setting": "[9]; at 3.7 µM", "value": 13, "unit": "%"}, {"measurement": "growth inhibition", "setting": "[9]; [14]", "value": -27, "unit": "%"}, {"measurement": "growth inhibition", "setting": "[9]; at 11.0 µM", "value": 20, "unit": "%"}, {"measurement": "growth inhibition", "setting": "[9]; at 33.0 µM", "value": -5, "unit": "%"}, {"measurement": "growth inhibition", "setting": "[9]; [15]", "value": -6, "unit": "%"}, {"measurement": "growth inhibition", "setting": "[9]; at 50.0 µM", "value": 16.6, "unit": "%"}, {"measurement": "growth inhibition", "setting": "[9]; at 100.0 µM", "value": 15, "unit": "%"}, {"measurement": "growth inhibition", "setting": "[10]; at 1.2 µM", "value": -3, "unit": "%"}, {"measurement": "growth inhibition", "setting": "[10]; at 3.7 µM", "value": -5, "unit": "%"}, {"measurement": "growth inhibition", "setting": "[10]; at 11.0 µM", "value": -7, "unit": "%"}, {"measurement": "growth inhibition", "setting": "[10]; at 33.0 µM", "value": 2, "unit": "%"}, {"measurement": "growth inhibition", "setting": "[10]; at 100.0 µM", "value": 32, "unit": "%"}, {"measurement": "growth inhibition", "setting": "[11]; at 1.2 µM", "value": 26, "unit": "%"}, {"measurement": "growth inhibition", "setting": "[11]; at 3.7 µM", "value": 39, "unit": "%"}, {"measurement": "growth inhibition", "setting": "[11]; at 11.0 µM", "value": 40, "unit": "%"}, {"measurement": "growth inhibition", "setting": "[11]; at 33.0 µM", "value": 43, "unit": "%"}, {"measurement": "growth inhibition", "setting": "[11]; at 100.0 µM", "value": 46, "unit": "%"}, {"measurement": "growth inhibition", "setting": "[12]; [14]", "value": 15, "unit": "%"}, {"measurement": "growth inhibition", "setting": "[12]; [15]", "value": "88% (active)"}, {"measurement": "growth inhibition", "setting": "[12]; at 50.0 µM", "value": 50.6, "unit": "%"}, {"measurement": "growth inhibition", "setting": "[13]; at 1.2 µM", "value": 22, "unit": "%"}, {"measurement": "growth inhibition", "setting": "[13]; at 3.7 µM", "value": 15, "unit": "%"}, {"measurement": "growth inhibition", "setting": "[13]; at 11.0 µM", "value": 20, "unit": "%"}, {"measurement": "growth inhibition", "setting": "[13]; at 33.0 µM", "value": 19, "unit": "%"}, {"measurement": "growth inhibition", "setting": "[13]; at 100.0 µM", "value": 30, "unit": "%"}]}]}
